Rab9 promoter act: Rab9 promoter activation; AID 485297; Huh7 Rab9 promoter-luciferase reporter, luminescence, 24 h; Potency, µM (doses to about 9.22 µM), inactives show at the top dose activation, negative = inhibition, usual class: activators; hit rate 2.8% among 320,000; note: % of control where 0% means no effect; nearly all actives have a fitted effect of over 60% in size
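Rab9 promoter-driven luciferase in stably transfected Huh7 cells; 1500 cells/well rested 2 h, exposed to compound in DMSO for 24 h at 37 °C, 5% CO2. Luminescence read 10 min after adding luciferase reagent at ambient temperature.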
KinaseGlo FLuc: Kinase-Glo luciferase inhibition (counter-screen); Potency, µM (titrated, usually from 38.3 µM), inactives show top-dose activity change, negative = inhibition, actives largely listed as inhibitors; Kinase-Glo luciferase, ATP luminescence, 8 min; hit rate 0.28% among 200,000; Q27757; note: % is set by controls: 0 for no effect and ±100 for the full control effect; nearly all actives have a fitted effect of over 60% in size
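Recombinant Kinase-Glo luciferase, 10 uM ATP (linear range), luciferin; imidazole pH 7.2 / KCl / MgCl2 / Tween / BSA buffer; 8 min RT; luminescence.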
NPC1 prom act: activates the NPC1 promoter. Huh7 NPC1 promoter luciferase reporter, 24 h. Potency, µM (highest dose often 9.22 µM), without a hit: at the highest dose activation, most hits filed as activators. hit rate 2.4% among 320,000. AID 485313; note: % of control where 0% means no effect; nearly all actives have a fitted effect of over 60% in size
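Huh7 reporter cells (NPC1 promoter driving luciferase) are dosed with compound for 24 h at 37 °C, 5% CO2; luciferase detection reagent is then added and luminescence measured after 10 min at ambient temperature.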
SMN2 splice enh: enhancers of SMN2 splice variant expression; Potency, µM (highest dose often 46.1 µM), for the others: at the highest dose activity change, positive = activation, actives largely listed as activators; AID 1458; HEK293 SMN2-luciferase splicing reporter, luminescence, 30-36 h; hit rate 2.8% among 210,000; note: % of control where 0% means no effect; nearly all actives have a fitted effect of over 55% in size
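HEK293 cells carry an SMN2 minigene-luciferase reporter in which exon 7 inclusion puts luciferase in frame. Cells were seeded at 2000 cells/well, attached for 10-12 hours, then exposed to compounds for 30-36 hours at 37C before ONE-Glo luminescence.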
FLuc counter: firefly luciferase modulation, counter-screen for miR-21 project; P08659; purified FLuc, Km substrates, luminescence inhibition; AID 588342; Potency, µM (titrated, usually from 57.5 µM), without a hit: at the highest dose activity change, negative = inhibition, actives largely listed as inhibitors; hit rate 6.9% among 360,000;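 note: plate controls were vehicle for no effect and reference inhibitor for full effect; nearly all actives have a fitted effect of over 55% in size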
Target sequence (P08659 whole entry, looked up): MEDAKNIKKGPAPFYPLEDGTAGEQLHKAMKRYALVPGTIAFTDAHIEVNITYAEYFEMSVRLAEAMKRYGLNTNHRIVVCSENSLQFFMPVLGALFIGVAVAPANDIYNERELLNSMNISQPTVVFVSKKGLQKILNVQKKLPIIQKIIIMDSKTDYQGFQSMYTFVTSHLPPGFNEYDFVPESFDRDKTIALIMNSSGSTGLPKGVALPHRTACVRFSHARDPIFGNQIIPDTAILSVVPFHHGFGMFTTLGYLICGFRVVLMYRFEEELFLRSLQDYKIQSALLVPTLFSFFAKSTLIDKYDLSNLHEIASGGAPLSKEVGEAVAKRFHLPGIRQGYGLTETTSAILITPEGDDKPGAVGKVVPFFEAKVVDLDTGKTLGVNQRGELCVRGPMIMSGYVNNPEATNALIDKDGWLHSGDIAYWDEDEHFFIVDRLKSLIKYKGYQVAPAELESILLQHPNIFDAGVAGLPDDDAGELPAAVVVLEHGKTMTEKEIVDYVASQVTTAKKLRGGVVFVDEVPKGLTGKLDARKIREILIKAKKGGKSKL
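Purified P. pyralis luciferase, 10 nM final, with Km-level 10 uM D-luciferin and 10 uM ATP in 50 mM Tris acetate pH 7.5, 10 mM Mg acetate, 0.01% Tween-20, 0.05% BSA; 6-point qHTS titration about 60 µM downward; luminescence read.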
ELG1 genotox: genotoxicity induction in ELG1-luciferase HEK293T cells | HEK293T ELG1-luciferase reporter, luminescence, 16 h | Potency, µM (top dose mostly 46 µM), for inactives: at the highest dose activity change, positive = activation, hits mostly activators | hit rate 1.3% among 330,000 | AID 504466; note: % of control where 0% means no effect; nearly all actives have a fitted effect of over 60% in size
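HEK293T cells expressing luciferase-tagged ELG1 were exposed to compound or DMSO vehicle for 16 hr at 37 °C and 5% CO2. Luciferase activity was then measured with ONE-Glo after 30 min at room temperature.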
* hit, by the source's call; u = inconclusive; x = no result shown; [ ] = dose if it differs, or a comment. Most compounds without a hit are left out; they make up all but 7.3% or so of the library. Calls come from the whole dose curve; as a rule, active = well fitted curve in the direction sought with a large enough effect; inconclusive = small, poorly fitted or top-dose-only effect, or another doubt; inactive = no such curve, though single readings can be large; an effect the other way counts as inactive or inconclusive. Potency is the fitted concentration of half-maximal effect.

SMILES | Rab9 promoter act | KinaseGlo FLuc | NPC1 prom act | SMN2 splice enh | FLuc counter | ELG1 genotox
CCOC(=O)N/N=C(\C)c1cccs1 | 10% | -5% | 19% | 9% | -14% | u
CCn1c(SCC(=O)Nc2ccc3c(c2)OCCO3)nnc1-c1cccs1 | 13% | -8% | -1% | -2% | 11µM* | 2%
CCc1ccc(-c2nc(SCC(=O)N(CC)C3CCS(=O)(=O)C3)n[nH]2)cc1 (stereo not given) | u | x | 21% | x | 3.4µM* | 9%
Cc1ccc2nc(-c3ccccc3)oc(=O)c2c1 | 2% | x | -7% | x | 3.8µM* | 5%
CC(C)Oc1ccc(C(=O)N2CCN(C(=O)c3ccco3)CC2)cc1 | 1% | x | 5% | x | 2% | 2%
CCCCOC(=O)Nc1nnc(/C=C/c2ccc(OC)cc2)s1 | -1% | -2% | -4% | -4% | u | 2%
Clc1ccccc1OCc1nn2c(-c3ccncc3)nnc2s1 | -2% | -3% | 0% | -12% | 1% | -3%
NC(=O)C1CC(=O)N(c2ccc(OCc3ccc(Cl)cc3)cc2)C1 (stereo not given) | 2.8µM* | -4% | 2.8µM* | x | 8.5µM* | u
COc1ccc(OC)c(N=c2oc3cc(O)ccc3cc2C(N)=O)c1 | 16% | u | -1% | -27% | 21µM* | -1%
O=C(CSc1nnnn1-c1ccccc1)Nc1ncc(Cc2cccc(Cl)c2Cl)s1 | 2% | -1% | -4% | 10% | 3% | 3%
Cc1ccc(C(=O)Nc2cccc(C(=O)O)c2)cc1S(=O)(=O)N1CCCCC1 | 0.4µM* | -12% | 0.79µM* | 11µM* | 0.34µM* | u
O=C1c2ccccc2C(=O)C1c1ccnc2ccccc12 | 0.63µM* | -24% | 3.5µM* | 0.4µM* | 0.15µM* | u
CCCCNC(=O)c1ccc2c(OCC)n(CCCC)nc2c1 | 4% | -2% | 1% | -20% | -2% | 0%
CCOCCCNc1ccc(-c2ccccc2)nn1 | 2.2µM* | -9% | u | 14µM* | u | 13µM*
CSc1nsc(SC)c1C(=O)Nc1ccc(C(C)(C)C)cc1 | 13% | x | 16% | x | 11µM* | 0%
O=C(NCCNC(=O)c1ccccn1)c1ccc(Cl)cc1 | 6% | x | 6% | x | 1% | -3%
CCN(C(=O)CSc1nnc(-c2ccncc2)n1C)C1CCS(=O)(=O)C1 (stereo not given) | 1%[1.84 µM] | 4% | 8% | -7% | -5% | -5%
O=c1c2cc3c(nc2ncn1Cc1ccccc1F)CCCC3 | x | x | x | x | -7% | x
CC(=O)COC(=O)c1cc(-c2ccc(C)cc2)nc2ccccc12 | 24% | 1% | 16% | x | 17µM* | 6%
CCNc1ccccc(-c2ccc3ccccc3n2)c1=O | u | 5% | u | 11µM* | 12µM* | u
COc1cccc(-n2cc(C(=O)OCc3ccc(F)c(F)c3)c3ccccc3c2=O)c1 | x | x | x | x | -1% | x
Cn1nnc(NC(=O)c2ccc(C(C)(C)C)cc2)n1 | 1.6µM* | -8% | 3.2µM* | 22µM* | 3.4µM* | u
O=C(CSc1nc2ccccc2c(=O)n1NC(=O)c1ccccc1)c1ccccc1 | 3.5µM* | -8% | u | u | 12µM* | u
Cc1noc(/C=C/Nc2ccc(F)cc2F)c1[N+](=O)[O-] | 1.4µM* | u | u | 4µM* | 2.1µM* | 16µM*
CCCCc1nc2cc(C(=O)N3CCCCC3CC(=O)OCC)ccc2o1 (stereo not given) | u | x | 23% | x | 3% | -1%
SMILES | Rab9 promoter act | KinaseGlo FLuc | NPC1 prom act | SMN2 splice enh | FLuc counter | ELG1 genotox
CCOc1cc2sc(N3CCC(C(=O)Nc4cc(C)cc(C)c4)CC3)nc2cc1Br | x | x | x | x | -1% | x
CC(=O)CC(C)(C)S(=O)(=O)c1ccc(Oc2ccc(S(=O)(=O)C(C)(C)CC(C)=O)cc2)cc1 | -1% | 8% | -6% | u | 7% | 2%
CCOC(=O)Nc1nnc(-c2cccc(OC)c2)s1 | 3% | -1% | 10% | u | u | u
O=C1C(C=NC2CC2)=C(O)c2ccccc21 | 4% | -4% | 26% | 20% | u | u
COc1ccc(Cc2nc(C(=O)Nc3ccc(OC)cc3)cs2)cc1 | -7% | -1% | 0% | -29% | 24µM* | u
O=C(O)c1ccc(NC(=O)c2ccccc2NC(=O)c2ccccc2Cl)cc1 | -2% | x | -2% | x | 19µM* | 1%
Cc1cc(NC(=O)CSc2nc3c(cc2C#N)CCC3)no1 | 0.5µM* | x | 0.5µM* | x | u | 4.1µM*
COc1ccc(OC)c(NC(=O)CN(c2ccc(C)cc2)S(=O)(=O)c2c(C)n[nH]c2C)c1 | 0% | x | -1% | x | -1% | -1%
Cc1cccc(Oc2ccccc2N)c1 | -4% | -2% | 0% | 16% | 8% | 0%
CN(C)c1ccc(/C=C/c2nnnn2-c2ccccc2)cc1 | 1.6µM* | -5% | 2µM* | 16µM* | 8.5µM* | u
O=C1/C(=C/c2ccncc2)CCc2ccccc21 | -4% | x | 0% | x | 8.5µM* | 4%
Cc1nc2ccc(NC(=O)Cc3ccsc3)cc2s1 | u | 1% | 2.8µM* | u | 12µM* | 12µM*
C/C(=N\Nc1nc2ccccc2s1)c1cccs1 | 3.5µM* | -17% | u | x | 0.67µM* | u
O=C(COc1ccccc1)Nc1nccs1 | 3.5µM* | 10µM* | 1µM* | 5µM* | 11µM* | u
COc1ccccc1-c1noc(-c2ccccc2C(=O)NCc2ccco2)n1 | -4% | -12% | -4% | -8% | 19µM* | -10%
CCC(=O)Nc1ccc(-c2nc3ccccc3c(=O)o2)cc1 | 4% | -15% | -1% | -5% | 1.3µM* | -11%
CC(=O)c1cc(C#N)c(SCc2ccc(F)cc2)nc1C | 0% | 20% | 11% | 16% | -3% | u
CC(OC(=O)c1cc(O)c2ccccc2c1O)C(=O)Nc1ccc(C(N)=O)cc1 (stereo not given) | 21% | x | 10% | x | 8.5µM* | 10%
Cc1ccc(-n2cccc2C(=O)NS(=O)(=O)c2ccc(C)cc2)cc1 | 2% | x | 0% | x | -4% | 3%
CCOC(=O)c1ccc(COc2ccc(C(C)C)cc2)o1 | 0.5µM* | x | 0.63µM* | x | 15µM* | u
Cc1cc(N2CCN(C)CC2)ccc1NC(=O)c1c2c(nc3ccccc13)CCN(Cc1ccccc1)C2 | -32% | -2% | -41% | -70% | -8% | 23µM*
COc1cc(/C=N/NC(=O)CNC(=O)c2cccs2)ccc1O | -1% | -3% | 9% | -1% | u | 0%
CSc1ccccc1OCc1cc(C(=O)N2CCN(c3ccccc3)CC2C)no1 (stereo not given) | 4.5µM* | x | u | x | 15µM* | 13%
O=C1c2ccccc2-c2ccc(NC(=O)[C@H]3CCCC[C@@H]3C(=O)O)cc21 | x | 0%[7.66 µM] | x | -2%[9.22 µM] | x | x
Cc1cccc2nc(COc3ccc4ccccc4c3Br)cn12 | 3.2µM* | x | 3.5µM* | x | 2.4µM* | u
COc1cc(C2C(C#N)=C(N)Oc3n[nH]c(-c4cccnc4)c32)ccc1OCC(N)=O (stereo not given) | -2% | x | -7% | x | 5% | -3%
CCS(=O)(=O)c1ccc2oc(SCC(=O)NCCc3ccc(F)cc3)nc2c1 | 3% | 1% | -3% | -17% | 8% | -8%
